# Inconclusive results are not listed. Calls of active or inactive are those of the source. The calls were made as follows, unless noted: active = hit-call score of the fitted dose curve at least 0.9, where 1 is the maximum; inactive = score below 0.9.
# Tests used:
# [1] = BSK_3C_VCAM1: BioMAP Diversity Plus: 3C Assay for Vascular cell adhesion molecule 1 (VCAM1) Biomarker Activity (AID 2282999); details: BioMAP 3C HUVEC, VCAM1 ELISA, cytokine-stimulated; actives raise or lower the signal
# Method in brief: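 Vascular primary endothelium (human umbilical vein) was exposed to chemicals and assayed 24 h later. VCAM-1 levels came from ELISA, with DMSO serving as baseline for bidirectional fitting.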
# [2] = BSK_4H_Eotaxin3: BioMAP Diversity Plus: 4H Assay for Eotaxin 3 Biomarker Activity (AID 2283000); details: primary human endothelial cells (HUVEC); actives raise or lower the signal;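 as to outcome: CCL26 protein level quantified by ELISA in parallel with SRB cytotoxicity check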
# Method in brief: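 Endothelial primary cells (human umbilical vein) exposed to compound for 24 h. ELISA detection of Eotaxin-3.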
# [3] = read-out: Intercellular Adhesion Molecule 1 (ICAM1), ICAM1 (gene 3383); assay: BSK_3C_ICAM1: BioMAP Diversity Plus: 3C Assay for Intercellular Adhesion Molecule 1 (ICAM1) Biomarker Activity (AID 2283003); details: primary human endothelial cells (HUVEC); actives raise or lower the signal
# Method in brief: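 ELISA readout of ICAM1 in human umbilical vein endothelial cells in the 3C system, taken 24 h post-dose. Gain or loss of signal versus DMSO was fitted in both directions, with SRB total-protein staining run in parallel.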
# [4] = target: Retinoic acid receptor alpha (Homo sapiens) (UniProt P10276); assay: ATG_RARa_TRANS: Attagene TRANS-FACTORIAL HepG2 Assay for human Retinoic Acid Receptor alpha (RARa) (AID 2283005; active = hit-call score of the fitted dose curve at least 0.9, where 1 is the maximum)
# Chain of Retinoic acid receptor alpha (Homo sapiens) (P10276 whole entry, looked up, the tested form may be a part): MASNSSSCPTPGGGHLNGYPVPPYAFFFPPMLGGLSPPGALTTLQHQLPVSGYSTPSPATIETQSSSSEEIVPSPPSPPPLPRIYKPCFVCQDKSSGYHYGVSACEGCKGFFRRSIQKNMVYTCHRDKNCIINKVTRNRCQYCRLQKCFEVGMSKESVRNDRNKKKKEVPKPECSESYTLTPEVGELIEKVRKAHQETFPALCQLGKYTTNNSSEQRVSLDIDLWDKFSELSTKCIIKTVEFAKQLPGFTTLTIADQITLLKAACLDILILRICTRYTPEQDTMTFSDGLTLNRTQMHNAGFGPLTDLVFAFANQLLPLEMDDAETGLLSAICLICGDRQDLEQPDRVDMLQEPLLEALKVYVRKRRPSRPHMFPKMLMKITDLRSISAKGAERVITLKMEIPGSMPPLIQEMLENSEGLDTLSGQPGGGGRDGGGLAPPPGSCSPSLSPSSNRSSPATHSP
# Method in brief: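 HepG2 cells transiently transfected with multiple reporter units expressing chimeric RARα-GAL4 fusion, with GAL4-UAS-driven reporters. After 24 h compound exposure, reporter mRNA induction quantified by RT-PCR and capillary electrophoresis with fluorescent labeling; gain-of-signal fitted relative to DMSO control.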
# [5] = BSK_3C_Proliferation: Cell Proliferation Assessment in the BioMAP Diversity Plus: 3C Assay (AID 2283006); details: primary human endothelial cells (HUVEC);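 as to AC50: potency may reflect either rise or fall in cell number versus DMSO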
# Method in brief: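 Proliferation as total protein: sulforhodamine B (0.1%) stain of TCA-fixed subconfluent human umbilical vein endothelial cells, absorbance 560 nm, 48 h after dosing. Activity fitted in both directions against DMSO baseline.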
# [6] = target: Peroxisome proliferator-activated receptor gamma (Homo sapiens) (UniProt P37231); assay: ATG_PPARg_TRANS: Attagene TRANS-FACTORIAL HepG2 Assay for human Peroxisome Proliferator-activated Receptor-gamma (PPARg) (AID 2283007; active = hit-call score of the fitted dose curve at least 0.9, where 1 is the maximum)
# Chain of Peroxisome proliferator-activated receptor gamma (Homo sapiens) (P37231 whole entry, looked up, the tested form may be a part): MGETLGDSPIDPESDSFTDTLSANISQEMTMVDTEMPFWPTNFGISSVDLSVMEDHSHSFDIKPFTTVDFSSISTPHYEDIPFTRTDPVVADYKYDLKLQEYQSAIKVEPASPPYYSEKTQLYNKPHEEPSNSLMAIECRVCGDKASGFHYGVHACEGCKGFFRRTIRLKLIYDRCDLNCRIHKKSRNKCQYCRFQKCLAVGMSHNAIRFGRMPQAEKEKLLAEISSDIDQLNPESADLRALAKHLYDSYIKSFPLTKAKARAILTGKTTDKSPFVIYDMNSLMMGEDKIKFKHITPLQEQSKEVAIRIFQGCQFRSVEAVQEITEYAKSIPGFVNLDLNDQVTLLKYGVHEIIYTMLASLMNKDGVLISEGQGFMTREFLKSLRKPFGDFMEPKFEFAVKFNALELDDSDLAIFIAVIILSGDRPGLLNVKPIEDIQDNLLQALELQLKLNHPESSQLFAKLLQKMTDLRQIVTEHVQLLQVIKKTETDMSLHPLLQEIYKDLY
# Method in brief: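 Gain-of-signal endpoint relative to DMSO, derived from reporter mRNA levels quantified by RT-PCR and capillary electrophoresis. Cells were HepG2 transiently expressing a chimeric NR-Gal4 construct with GAL4-UAS reporters, exposed to chemicals for 24 h.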
# [7] = target: Nuclear receptor subfamily 1 group I member 2 (Homo sapiens) (UniProt O75469); assay: ATG_PXR_TRANS: Attagene TRANS-FACTORIAL HepG2 Assay for human Pregnane X Receptor (PXR) (AID 2283008; active = hit-call score of the fitted dose curve at least 0.9, where 1 is the maximum)
# Chain of Nuclear receptor subfamily 1 group I member 2 (Homo sapiens) (O75469 whole entry, looked up, the tested form may be a part): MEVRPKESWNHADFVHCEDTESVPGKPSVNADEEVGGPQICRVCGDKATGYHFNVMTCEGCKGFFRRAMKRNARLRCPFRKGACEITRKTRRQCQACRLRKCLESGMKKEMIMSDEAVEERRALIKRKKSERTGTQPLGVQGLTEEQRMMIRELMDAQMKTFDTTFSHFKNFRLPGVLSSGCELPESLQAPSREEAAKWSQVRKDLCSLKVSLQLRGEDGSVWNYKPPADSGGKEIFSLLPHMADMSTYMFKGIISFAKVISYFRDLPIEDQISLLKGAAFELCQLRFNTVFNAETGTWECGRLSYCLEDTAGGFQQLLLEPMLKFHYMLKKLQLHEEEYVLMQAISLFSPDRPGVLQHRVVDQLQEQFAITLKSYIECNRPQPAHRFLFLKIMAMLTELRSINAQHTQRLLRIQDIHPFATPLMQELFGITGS
# Method in brief: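 HepG2 transfected (FuGene 6) with GAL4-UAS reporter units + PXR-Gal4 chimera; dosed 24 h. Total RNA → oligo(dT) RT → PCR → 6-FAM primer extension → HpaI cut → CE. Gain-of-signal vs DMSO.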
# [8] = target: human Retinoic Acid Receptor gamma (RARg), RARG (gene 5916) (UniProt P13631); assay: ATG_RARg_TRANS: Attagene TRANS-FACTORIAL HepG2 Assay for human Retinoic Acid Receptor gamma (RARg) (AID 2283009; active = hit-call score of the fitted dose curve at least 0.9, where 1 is the maximum)
# Chain of human Retinoic Acid Receptor gamma (RARg), RARG (gene 5916) (P13631 whole entry, looked up, the tested form may be a part): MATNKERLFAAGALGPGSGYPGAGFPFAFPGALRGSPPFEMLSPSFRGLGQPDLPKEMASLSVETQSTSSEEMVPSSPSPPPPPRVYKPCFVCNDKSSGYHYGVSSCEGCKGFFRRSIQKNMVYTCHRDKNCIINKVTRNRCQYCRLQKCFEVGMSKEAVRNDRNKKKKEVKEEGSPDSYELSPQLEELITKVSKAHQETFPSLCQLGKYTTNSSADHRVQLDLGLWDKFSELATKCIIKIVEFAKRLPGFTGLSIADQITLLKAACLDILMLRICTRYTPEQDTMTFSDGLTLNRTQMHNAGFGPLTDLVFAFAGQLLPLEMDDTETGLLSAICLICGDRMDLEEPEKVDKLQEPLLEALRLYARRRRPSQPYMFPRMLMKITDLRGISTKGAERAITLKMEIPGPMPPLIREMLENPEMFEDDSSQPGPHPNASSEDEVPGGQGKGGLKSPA
# Method in brief: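 Transactivation of exogenous RARg-Gal4 fusion measured as reporter transcript induction after 24 h in transfected HepG2 cells. RNA reverse-transcribed, amplified, fluorescently labeled and resolved by capillary electrophoresis; increase relative to DMSO.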
# [9] = target: human Peroxisome Proliferator-activated Receptor alpha (PPARa), PPARA (gene 5465) (UniProt Q07869); assay: ATG_PPARa_TRANS: Attagene TRANS-FACTORIAL HepG2 Assay for human Peroxisome Proliferator-activated Receptor alpha (PPARa) (AID 2283001; active = hit-call score of the fitted dose curve at least 0.9, where 1 is the maximum)
# Chain of human Peroxisome Proliferator-activated Receptor alpha (PPARa), PPARA (gene 5465) (Q07869 whole entry, looked up): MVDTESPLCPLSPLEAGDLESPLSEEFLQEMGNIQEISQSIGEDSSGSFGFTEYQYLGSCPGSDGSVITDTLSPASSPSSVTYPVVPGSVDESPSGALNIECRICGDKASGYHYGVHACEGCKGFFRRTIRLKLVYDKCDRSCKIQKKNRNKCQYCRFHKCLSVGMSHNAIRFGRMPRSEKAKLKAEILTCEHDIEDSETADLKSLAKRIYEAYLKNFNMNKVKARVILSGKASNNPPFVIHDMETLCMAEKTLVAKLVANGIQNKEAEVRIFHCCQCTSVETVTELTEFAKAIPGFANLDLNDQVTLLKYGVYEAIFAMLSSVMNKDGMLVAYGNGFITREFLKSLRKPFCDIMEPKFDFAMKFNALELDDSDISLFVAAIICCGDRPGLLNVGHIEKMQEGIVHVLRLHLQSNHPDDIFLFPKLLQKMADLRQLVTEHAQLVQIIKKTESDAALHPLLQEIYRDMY
# Method in brief: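 Cells (HepG2) are transfected with multiple reporter transcription units, exposed to chemical for 24 h, then total RNA is reverse-transcribed and amplified. Labelled products are quantified by capillary electrophoresis; induction is referenced to DMSO.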
smiles,measurement,setting,value
CCOP(=S)(OCC)OC(Cl)C(Cl)(Cl)Cl (stereo not drawn),AC50,[1],14.6 µM (active)
same,outcome,[2],inactive
same,outcome,[3],inactive
same,outcome,[4],inactive
same,AC50,[5],32.1 µM (active)
same,outcome,[6],inactive
same,outcome,[7],inactive
same,outcome,[8],inactive
CCc1cnc(C2=NC(C)(C(C)C)C(=O)N2)c(C(=O)O)c1 (stereo not drawn),outcome,[1],inactive
same,outcome,[2],inactive
same,outcome,[3],inactive
same,outcome,[5],inactive
same,outcome,[6],inactive
CC(C)[C@H](C(=O)O[C@H](C#N)c1cccc(Oc2ccccc2)c1)c1ccc(Cl)cc1,outcome,[1],inactive
same,outcome,[2],inactive
same,outcome,[3],inactive
same,AC50,[5],6.57 µM (active)
same,AC50,[6],9.37 µM (active)
same,AC50,[7],5 µM (active)
COP(=O)(OC)OC(Br)C(Cl)(Cl)Br (stereo not drawn),AC50,[1],29.7 µM (active)
same,AC50,[2],33.2 µM (active)
same,AC50,[3],36.4 µM (active)
same,outcome,[4],inactive
same,AC50,[5],16 µM (active)
same,outcome,[6],inactive
same,outcome,[8],inactive
CCOP(=S)(OCC)Oc1ccc([N+](=O)[O-])cc1,outcome,[1],inactive
same,outcome,[2],inactive
same,outcome,[3],inactive
same,outcome,[5],inactive
same,AC50,[6],28.8 µM (active)
same,AC50,[7],19.9 µM (active)
COP(=O)(NC(C)=O)SC (stereo not drawn),outcome,[1],inactive
same,outcome,[2],inactive
same,outcome,[3],inactive
same,outcome,[5],inactive
same,outcome,[6],inactive
CSc1nnc(C(C)(C)C)c(=O)n1N,outcome,[1],inactive
same,outcome,[2],inactive
same,outcome,[3],inactive
same,outcome,[4],inactive
same,outcome,[5],inactive
same,outcome,[8],inactive
COc1cccc(C(=O)NN(C(=O)c2cc(C)cc(C)c2)C(C)(C)C)c1C,outcome,[1],inactive
same,outcome,[2],inactive
same,outcome,[3],inactive
same,outcome,[4],inactive
same,outcome,[5],inactive
same,outcome,[6],inactive
same,outcome,[7],inactive
CCc1cccc(CC)c1N(COC)C(=O)CCl,AC50,[1],31.4 µM (active)
same,AC50,[2],22.4 µM (active)
same,outcome,[3],inactive
same,AC50,[5],28.5 µM (active)
same,AC50,[6],1.79 µM (active)
same,outcome,[7],inactive
same,outcome,[8],inactive
COc1ccc(C(=CC(=O)N2CCOCC2)c2ccc(Cl)cc2)cc1OC,outcome,[1],inactive
same,outcome,[2],inactive
same,outcome,[9],inactive
same,outcome,[3],inactive
same,outcome,[5],inactive
same,outcome,[6],inactive
same,outcome,[7],inactive
CCCCOC(=O)[C@@H](C)Oc1ccc(Oc2ccc(C#N)cc2F)cc1,outcome,[1],inactive
same,outcome,[2],inactive
same,outcome,[9],inactive
same,outcome,[3],inactive
same,outcome,[5],inactive
same,outcome,[6],inactive
same,outcome,[7],inactive
CCC(CC)Nc1c([N+](=O)[O-])cc(C)c(C)c1[N+](=O)[O-],AC50,[1],17.1 µM (active)
same,outcome,[2],inactive
same,outcome,[3],inactive
same,AC50,[5],29.2 µM (active)
same,AC50,[6],73.2 µM (active)
same,AC50,[7],27.6 µM (active)
CCOP(=O)(NC(C)C)Oc1ccc(SC)c(C)c1 (stereo not drawn),outcome,[1],inactive
same,outcome,[2],inactive
same,outcome,[3],inactive
same,outcome,[4],inactive
same,outcome,[5],inactive
same,AC50,[6],32.3 µM (active)
same,outcome,[7],inactive
same,outcome,[8],inactive
C#CC(C)(C)NC(=O)c1cc(Cl)cc(Cl)c1,outcome,[1],inactive
same,outcome,[2],inactive
same,outcome,[3],inactive
same,outcome,[4],inactive
same,outcome,[5],inactive
same,AC50,[7],30.9 µM (active)
Cc1ccn2nc(S(=O)(=O)Nc3c(F)cccc3F)nc2n1,outcome,[1],inactive
same,outcome,[2],inactive
same,outcome,[9],inactive
same,outcome,[3],inactive
same,outcome,[5],inactive
same,outcome,[6],inactive
same,outcome,[7],inactive
same,outcome,[8],inactive
C[N+]1(C)CCCCC1,outcome,[1],inactive
same,outcome,[2],inactive
same,outcome,[3],inactive
same,outcome,[4],inactive
same,outcome,[5],inactive
same,outcome,[6],inactive
same,outcome,[7],inactive
same,outcome,[8],inactive
O=c1ccc(=O)[nH][nH]1,outcome,[1],inactive
same,outcome,[2],inactive
same,outcome,[9],inactive
same,outcome,[3],inactive
same,outcome,[5],inactive
same,outcome,[6],inactive
same,outcome,[7],inactive
CNc1cnn(-c2cccc(C(F)(F)F)c2)c(=O)c1Cl,outcome,[1],inactive
same,outcome,[2],inactive
same,outcome,[3],inactive
same,outcome,[4],inactive
same,outcome,[5],inactive
same,outcome,[6],inactive
same,outcome,[7],inactive
same,outcome,[8],inactive
CSC1=N[C@@](C)(c2ccccc2)C(=O)N1Nc1ccccc1,outcome,[1],inactive
same,AC50,[2],25.3 µM (active)
same,outcome,[3],inactive
same,AC50,[5],18.9 µM (active)
same,outcome,[6],inactive
same,outcome,[7],inactive

# Source: PubChem BioAssay (EPA / NIEHS)
